HEK293 tox: cytotoxicity in counter-screen for GLP-1R inverse agonists. HEK293 cAMP-luciferase reporter cells, luminescence, 24 h. Potency, µM (top dose mostly 38.3 µM), usual class: inhibitors. 410,000 tested, 0.13% active. AID 624418;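 also: loss of luciferase light is scored as toxicity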
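A 23 nL compound transfer followed 12 hours of cell culture at 37 deg C; exposure then lasted 24 hr. Luciferase assay detection reagent was dispensed and plates read for luminescence after a 12 min room-temperature wait.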
BRCA1 expr act: activators of BRCA1 expression. MCF7-BRCA1-FFLuc reporter, luminescence, 48 h; response scale: scaled: vehicle 0%, 10 µM genistein 100%. Potency, µM (top dose mostly 46.1 µM), most hits filed as activators. 380,000 tested, 1.1% active; also: nearly all actives have a fitted effect of over 80% in size
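First, MCF7-BRCA1-FFLuc cells (2000/well) attach for 2 h; next, compounds are pin-added and incubated 48 h at 37 °C; finally, luciferase reagent is added and luminescence read after 15 min.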
GLP-1R inv ag: GLP-1 receptor (human) inverse agonism; P43220; HEK293 GLP-1R CRE-luciferase, luminescence, 24 h; GLP-1R form is constitutively active; Potency, µM (top dose mostly 38.3 µM), actives largely listed as inhibitors; 410,000 tested, 1.6% active; also: nearly all actives have a fitted effect of over 55% in size
Target sequence (P43220 whole entry, looked up): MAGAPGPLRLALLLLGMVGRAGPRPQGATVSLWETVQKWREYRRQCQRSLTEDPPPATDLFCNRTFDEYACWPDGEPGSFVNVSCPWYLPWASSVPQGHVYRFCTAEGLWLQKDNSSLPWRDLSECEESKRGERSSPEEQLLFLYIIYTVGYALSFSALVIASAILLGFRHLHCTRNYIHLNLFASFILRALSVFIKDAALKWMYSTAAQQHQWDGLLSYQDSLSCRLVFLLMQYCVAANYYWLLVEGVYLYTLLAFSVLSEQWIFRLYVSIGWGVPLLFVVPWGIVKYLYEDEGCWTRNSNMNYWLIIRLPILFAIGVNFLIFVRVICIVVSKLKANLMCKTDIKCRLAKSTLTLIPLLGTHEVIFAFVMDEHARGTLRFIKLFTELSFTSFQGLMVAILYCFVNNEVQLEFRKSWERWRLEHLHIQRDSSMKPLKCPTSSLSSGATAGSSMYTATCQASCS
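Inverse agonism was detected as reduced cAMP-driven luciferase luminescence after 24 h compound treatment. The cells were HEK293 clones expressing constitutively active human GLP-1R with the reporter. Reporter-only and GPR119 cell lines served as counterscreen controls.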
Mito fusion yeast: blocks mitochondrial division or promotes mitochondrial fusion. S. cerevisiae fusion-defective mutant growth rescue, CellTiterGlo 48 h. Potency, µM (series often up to 46.1 µM), usual class: activators. 320,000 tested, 0.23% active; also: nearly all actives have a fitted effect of over 45% in size
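Compounds are tested for their ability to restore growth of mitochondrial fusion-defective yeast strains at non-permissive 37C in YPEG medium over 48 hours. Viability is quantified by luciferase luminescence.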
GLP-1R agonist: GLP-1 receptor (human) agonism; P43220; HEK293 GLP-1R CRE-luciferase, luminescence, 4-6 h; cells express a hypersensitive GLP-1R form; Potency, µM (titrated, usually from 45.6 µM), hits mostly activators; 380,000 tested, 0.007% active; AID 624172
Large screens that a line does not name were inactive. Sampled rows, rich in hits. Any-hit rate of the full collection: about 2.8%. Calls follow the shape of the dose curve; as a rule, active = well fitted curve in the direction sought with a large enough effect; inconclusive = small, poorly fitted or top-dose-only effect, or another doubt; inactive = no such curve, though single readings can be large; an effect the other way counts as inactive or inconclusive.

COc1ccc(CC(=O)NCC2CCCN(Cc3ccc(OC(F)(F)F)cc3)C2)cc1 (configuration not stated)	GLP-1R inv ag 10µM
CCCC(=NCCc1c(C)[nH]c2ccccc12)C1=C(O)CC(c2ccccc2)CC1=O (configuration not stated)	HEK293 tox inconclusive, GLP-1R inv ag 2.5µM, Mito fusion yeast inconclusive
C[C@@H]1NC(=O)c2cc([N+](=O)[O-])cc(I)c2NCC[C@@H](C(N)=O)NC(=O)[C@H](CC(N)=O)NC1=O	HEK293 tox inconclusive
C#CCOCCOCCOCCNc1nc(N2CCN(C(=O)CCCCCCCCCCNC(=O)[C@@H](CCSC)n3cc(CCO)nn3)CC2)nc(N2CCN(C(=O)CCCCCCCCCCNC(=O)[C@H](CCSC)n3cc(CCO)nn3)CC2)n1	none
COCc1cc(C)nc(SCC(=O)Nc2ccc(C)c(C)c2)c1C#N	BRCA1 expr act 4µM
Cc1cccnc1NC(=O)c1c(O)c2ccccc2n(C)c1=O	none
C#CCCCCCCCCC(=O)NCCCC	GLP-1R inv ag inconclusive
Cc1cccc(C)c1NC(=O)CN1CCN(c2ccc(C(F)(F)F)cn2)CC1	none (no result: Mito fusion yeast)
CCN(CC)CCn1c(=S)[nH]c2cc(C(=O)NCc3ccccc3)ccc2c1=O	none (no result: Mito fusion yeast)
Cc1ccc(-c2nnn(CC(=O)Nc3cccc4cccnc34)n2)o1	none
Cc1nc(-c2ccc(C)c(N3CCN(C(=O)Nc4ccc(Br)cc4)CC3)c2)no1	none (no result: Mito fusion yeast)
O=C(CP(=O)(c1ccccc1)c1ccccc1)Nc1nc2ccc(Cl)cc2s1	GLP-1R inv ag 11.2µM
O=C(CC1SC(N2CCCC2)=NC1=O)Nc1ccc(C(=O)N2CCCC(C(F)(F)F)C2)cc1 (configuration not stated)	none
Cc1ccc(-n2nnc3ccccc3c2=O)cc1C	BRCA1 expr act 4.5µM, GLP-1R inv ag inconclusive
CN(C)c1ccc(C(C(=O)NC2CCCCC2)N(Cc2ccco2)C(=O)c2snc(C(N)=O)c2N)cc1 (configuration not stated)	HEK293 tox inconclusive, GLP-1R inv ag 2µM, Mito fusion yeast inconclusive
O=C(Nc1ccc(Nc2ccccc2)cc1)c1ccc(Cl)cc1Cl	GLP-1R inv ag 8.91µM (no result: Mito fusion yeast)
Cc1ccc(CNC(=O)c2ccc[nH]2)cc1	none
CCOC(=O)c1nn(-c2ccc(C)cc2)cc1O	BRCA1 expr act inconclusive
COc1ccccc1-c1nn2c(-c3ccco3)nnc2s1	BRCA1 expr act 7.9µM
FC(F)c1nc2nc(Cl)c(Cl)nc2[nH]1	GLP-1R inv ag 14µM (no result: Mito fusion yeast)
CCOC(=O)c1nc2ccc(C)cc2c2c1C1CC(c3c(Cl)cccc31)N2C(=O)OCc1ccccc1 (configuration not stated)	GLP-1R inv ag 5.01µM (no result: Mito fusion yeast)
CCc1nnc(NC(=O)CSc2ccc(-c3ccc(-n4cccn4)cc3)nn2)s1	BRCA1 expr act 10µM
CC1CCC(C(C)C)C(OC(=O)c2ccccc2O)C1 (configuration not stated)	none (no result: HEK293 tox, BRCA1 expr act, GLP-1R inv ag, Mito fusion yeast)
C[C@@H]1[C@H]2CCCC[C@H]2CN(C(=O)OC(C)(C)C)[C@@H]1CC(=O)c1ccccc1	GLP-1R inv ag inconclusive (no result: Mito fusion yeast)
CCOC(=O)c1ccc2ncc(-c3ccccc3)nc2c1	BRCA1 expr act 13µM
CC(C)Oc1cccc(C(=O)NC(=S)Nc2ccccc2)c1	HEK293 tox inconclusive, BRCA1 expr act 12.6µM, GLP-1R inv ag inconclusive
COc1ccc(C2/C=C\CN(C(=O)C3CCCC3)[C@H](Cc3ccccc3)C(=O)N2Cc2ccc(F)cc2)cc1 (some centres not stated)	GLP-1R inv ag 4.5µM
COc1cccc(-c2nc(-c3ccc4c(c3)NC(=O)CO4)cs2)c1	BRCA1 expr act 10µM
O=C(CSc1ccccn1)N/N=C/c1c[nH]c2ccccc12	none
Cc1cc(C)c(NC(=O)Cn2nnc(C(=O)NCc3ccc4c(c3)OCO4)c2N)c(C)c1	none
Cc1ccccc1-c1nnc(SCc2ccccc2F)o1	BRCA1 expr act inconclusive
CCCCNC(=O)c1c(CSc2ccc(Cl)cc2)noc1C(=O)NCc1ccccc1	GLP-1R inv ag inconclusive (no result: Mito fusion yeast)
CCNC(=O)NCCNC(=O)c1cc(OCC(F)(F)F)ccc1OCC(F)(F)F	none
Cc1cnc(C(=O)Nc2ccccc2F)cn1	BRCA1 expr act 5µM
Cn1cc(CN(C(=O)Nc2ccccc2)C2CCCCC2)c2ccccc21	HEK293 tox inconclusive, GLP-1R inv ag 10µM (no result: Mito fusion yeast)
Cc1nn(C)c2c1c(C(F)(F)F)cc(=O)n2C(C)C(=O)NCCc1ccccc1 (configuration not stated)	none (no result: BRCA1 expr act, Mito fusion yeast, GLP-1R agonist)
COc1ccc(NC(=O)c2cc(-c3cc(F)ccc3OC)n[nH]2)c(C)c1	none (no result: Mito fusion yeast)
C=CCSc1n[nH]c(-c2ccc(OCCCC)cc2)n1	HEK293 tox inconclusive, BRCA1 expr act 7.9µM, GLP-1R inv ag inconclusive
CC(C)N1CCC(=NNC(=O)c2cccs2)CC1	BRCA1 expr act 8.9µM
O=C(NCC1CC1)c1onc(CSc2ccc(F)cc2)c1C(=O)NCC1CC1	GLP-1R inv ag inconclusive
Cc1ccccc1N=C(NOCc1ccccc1)c1nonc1N	GLP-1R inv ag 10µM, Mito fusion yeast 22µM
CCc1ccc(C(=O)c2cnc3ccc(C)cc3c2S(=O)(=O)c2ccc(OC)cc2)cc1	GLP-1R inv ag inconclusive (no result: BRCA1 expr act, Mito fusion yeast, GLP-1R agonist)
CCCCn1c(SCC(=O)N2c3ccccc3Sc3ccccc32)nc2c1c(=O)n(C)c(=O)n2C	GLP-1R inv ag 11µM
C#CCN(C[C@@H]1[C@@H](OC(=O)NCC2CCCCC2)[C@@H](OC(=O)NCC2CCCCC2)Cn2c(=O)ccc(=O)n21)S(=O)(=O)c1ccc(C)cc1	HEK293 tox inconclusive, GLP-1R inv ag 2.5µM (no result: Mito fusion yeast)
Cc1nc2nc(SCC(=O)NCCCN3CCCC3)nn2c(C)c1Cc1ccccc1Cl	GLP-1R inv ag 6.3µM
COc1ccc(-c2oc3c(OC)c(OC)c(OC)c(O)c3c(=O)c2OC)cc1OC	GLP-1R inv ag 2.8µM
CCCS(=O)(=O)n1nc(-c2ccc(OC)cc2)cc1N	none
CC(C)c1ccc(OCC(O)CN2CCN(c3ccccc3)CC2)cc1 (configuration not stated)	HEK293 tox inconclusive, GLP-1R inv ag 10µM
Cc1c(N)cc(C(=O)N2CCOCC2)cc1[N+](=O)[O-]	none
COc1ccccc1OCC(=O)N1CCN(c2ccccc2OC)CC1	none
CC1C/C(=C/c2ccccn2)C(=O)/C(=C/c2ccccn2)C1 (configuration not stated)	HEK293 tox 4.5µM
CN1/C(=C\C(=O)Nc2cccc(Cl)c2)C(C)(C)c2ccccc21	HEK293 tox inconclusive, GLP-1R inv ag 5.01µM
CSC1=NCCN1C(=O)c1cccc(C(F)(F)F)c1	none
CN(C)/C=C/C(=O)c1ccc(-n2cccc2)cc1	BRCA1 expr act 7.9µM
Cc1ccc(-c2nc3ccc(C)cn3c2Cc2ccccc2C(F)(F)F)cc1	BRCA1 expr act inconclusive, GLP-1R inv ag inconclusive (no result: Mito fusion yeast)
Cc1ccc(C)c(N2CCN(C(=O)C3CCCN(S(=O)(=O)c4c(C)noc4C)C3)CC2)c1 (configuration not stated)	none
Cn1cc(CNCc2cn(C)nc2-c2ccc(C3CCCCC3)cc2)cn1	GLP-1R inv ag 7.9µM
c1ccc(C[C@H]2CNCCN2CCc2cccc3ccccc23)cc1	GLP-1R inv ag 11µM
O=C(Nc1cc(Cl)cc(Cl)c1)c1cccnc1	none

Screening results as filed in PubChem.
